# Legend:
# Assay in all cases: DAPPL (digital affinity profiling via proximity ligation, sequencing); 10 mM Tris-HCl pH 7.5, 50 mM NaCl, 1 mM DTT, 4% glycerol, room temperature, 30 min; GST-TFs on glutathione beads, 16-mer random dsDNA library, 0.1% formaldehyde crosslink after washing; high values mean tight binding
# [1] = target: T1, FLI1 (Homo sapiens, UniProt Q01543 1-452); conditions: protein: recombinant; tags: N-terminal GST; dsDNA, one strand shown
# T1 sequence: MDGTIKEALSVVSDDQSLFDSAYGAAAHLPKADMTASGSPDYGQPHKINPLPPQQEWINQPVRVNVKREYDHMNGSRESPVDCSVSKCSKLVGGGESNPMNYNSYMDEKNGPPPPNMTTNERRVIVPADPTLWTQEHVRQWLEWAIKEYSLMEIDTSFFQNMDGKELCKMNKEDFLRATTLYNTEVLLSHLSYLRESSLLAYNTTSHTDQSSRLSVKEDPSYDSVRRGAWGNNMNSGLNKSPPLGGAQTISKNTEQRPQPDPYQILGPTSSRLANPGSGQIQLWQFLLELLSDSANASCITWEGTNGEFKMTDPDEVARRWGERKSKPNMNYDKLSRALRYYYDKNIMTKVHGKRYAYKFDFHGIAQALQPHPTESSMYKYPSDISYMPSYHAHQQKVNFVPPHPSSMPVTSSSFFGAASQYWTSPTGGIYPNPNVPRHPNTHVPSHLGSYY
# Outline: (§1)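 Binding signal is defined as a hexamer's read frequency for one factor over its frequency for the tag-only sample. To obtain reads, GST-fused human transcription factors were expressed in yeast, captured on glutathione beads, barcoded with DNA and pooled with that sample. Pools met 200 nmole of a 16-mer random double-stranded DNA library in Tris/NaCl/DTT/glycerol buffer for 30 min at room temperature before washing, 0.1% formaldehyde crosslinking, proximity ligation (BsaI/T4 ligase, 1 h, 37 °C), PCR and Illumina NextSeq500 sequencing.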
# [2] = target: T2, ELK1 (Homo sapiens, UniProt P19419 1-428); conditions: protein: recombinant; tags: N-terminal GST; dsDNA, one strand shown
# T2 sequence: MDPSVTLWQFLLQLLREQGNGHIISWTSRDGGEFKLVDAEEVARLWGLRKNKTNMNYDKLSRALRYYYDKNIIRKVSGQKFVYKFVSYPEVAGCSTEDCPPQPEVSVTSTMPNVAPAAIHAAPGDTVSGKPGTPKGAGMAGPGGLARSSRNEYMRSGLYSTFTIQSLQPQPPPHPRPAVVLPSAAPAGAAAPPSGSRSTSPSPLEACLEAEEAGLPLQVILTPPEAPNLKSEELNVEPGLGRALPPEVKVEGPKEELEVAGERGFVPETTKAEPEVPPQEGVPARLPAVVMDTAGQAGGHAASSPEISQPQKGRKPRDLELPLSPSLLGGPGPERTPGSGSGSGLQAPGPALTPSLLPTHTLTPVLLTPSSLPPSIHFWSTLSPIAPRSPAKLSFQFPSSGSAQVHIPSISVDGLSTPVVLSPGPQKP
# Outline: as §1
# [3] = target: T3, GABPA (Homo sapiens, UniProt Q06546 1-454); conditions: protein: recombinant; tags: N-terminal GST; dsDNA, one strand shown
# T3 sequence: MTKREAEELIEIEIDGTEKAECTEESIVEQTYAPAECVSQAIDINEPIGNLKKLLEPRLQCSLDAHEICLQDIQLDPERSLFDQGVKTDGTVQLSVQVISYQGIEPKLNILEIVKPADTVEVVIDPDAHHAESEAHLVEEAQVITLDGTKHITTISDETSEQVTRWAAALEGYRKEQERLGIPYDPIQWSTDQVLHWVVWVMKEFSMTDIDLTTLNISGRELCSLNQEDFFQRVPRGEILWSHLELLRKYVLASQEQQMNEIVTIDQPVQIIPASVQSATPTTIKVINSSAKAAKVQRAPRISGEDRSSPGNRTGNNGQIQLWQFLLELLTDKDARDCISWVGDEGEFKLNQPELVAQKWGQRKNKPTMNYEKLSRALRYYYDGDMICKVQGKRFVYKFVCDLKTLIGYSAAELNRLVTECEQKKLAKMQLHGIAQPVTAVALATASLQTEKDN
# Outline: as §1
# [4] = target: T4, ERG (Homo sapiens, UniProt P11308 1-479); conditions: protein: recombinant; tags: N-terminal GST; dsDNA, one strand shown
# T4 sequence: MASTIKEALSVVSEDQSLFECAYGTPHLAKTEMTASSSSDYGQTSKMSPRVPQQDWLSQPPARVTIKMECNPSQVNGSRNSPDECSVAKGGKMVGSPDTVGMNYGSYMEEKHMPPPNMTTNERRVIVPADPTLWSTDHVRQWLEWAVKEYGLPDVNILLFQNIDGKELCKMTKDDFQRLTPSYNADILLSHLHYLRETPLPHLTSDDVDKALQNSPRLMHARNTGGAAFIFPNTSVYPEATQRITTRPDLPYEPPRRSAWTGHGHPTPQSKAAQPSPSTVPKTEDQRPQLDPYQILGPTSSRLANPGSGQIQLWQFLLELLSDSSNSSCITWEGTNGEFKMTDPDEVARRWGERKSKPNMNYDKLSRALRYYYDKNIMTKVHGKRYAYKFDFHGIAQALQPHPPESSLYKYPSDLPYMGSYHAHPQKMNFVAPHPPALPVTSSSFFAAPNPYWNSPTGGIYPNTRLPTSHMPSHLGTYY
# Outline: as §1
# [5] = target: ELF1 (Homo sapiens, UniProt P32519 1-619); conditions: protein: recombinant; tags: N-terminal GST; dsDNA, one strand shown
# ELF1, sequence (P32519 whole entry): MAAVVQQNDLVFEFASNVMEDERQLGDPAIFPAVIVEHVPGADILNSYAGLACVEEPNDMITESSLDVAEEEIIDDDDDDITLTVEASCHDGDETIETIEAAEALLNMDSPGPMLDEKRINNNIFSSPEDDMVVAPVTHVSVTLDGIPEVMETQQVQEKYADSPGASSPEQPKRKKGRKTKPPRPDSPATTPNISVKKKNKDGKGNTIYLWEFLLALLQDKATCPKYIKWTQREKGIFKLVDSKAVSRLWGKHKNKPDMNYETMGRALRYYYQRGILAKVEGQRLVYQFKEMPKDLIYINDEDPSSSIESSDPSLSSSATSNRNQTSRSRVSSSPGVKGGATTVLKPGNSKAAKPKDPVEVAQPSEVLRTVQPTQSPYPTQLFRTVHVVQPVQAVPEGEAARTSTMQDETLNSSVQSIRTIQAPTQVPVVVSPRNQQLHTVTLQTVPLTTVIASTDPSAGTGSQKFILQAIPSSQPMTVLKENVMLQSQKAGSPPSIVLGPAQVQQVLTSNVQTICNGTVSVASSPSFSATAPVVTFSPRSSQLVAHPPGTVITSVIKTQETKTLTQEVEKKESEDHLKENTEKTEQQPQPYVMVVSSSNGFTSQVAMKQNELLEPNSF
# Outline: as §1
# [6] = target: T5, EHF (Homo sapiens, UniProt Q9NZC4 1-300); conditions: protein: recombinant; tags: N-terminal GST; dsDNA, one strand shown
# T5 sequence: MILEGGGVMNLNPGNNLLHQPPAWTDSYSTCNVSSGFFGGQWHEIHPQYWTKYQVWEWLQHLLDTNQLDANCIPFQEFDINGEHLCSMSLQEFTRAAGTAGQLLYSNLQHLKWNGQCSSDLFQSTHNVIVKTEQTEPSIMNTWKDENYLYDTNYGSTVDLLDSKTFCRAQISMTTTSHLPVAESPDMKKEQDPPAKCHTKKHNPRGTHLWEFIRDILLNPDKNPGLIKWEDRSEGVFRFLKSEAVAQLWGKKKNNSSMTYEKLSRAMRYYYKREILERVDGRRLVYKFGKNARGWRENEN
# Outline: as §1
# [7] = target: SPI1 (Homo sapiens, UniProt P17947 1-270); conditions: protein: recombinant; tags: N-terminal GST; dsDNA, one strand shown
# Outline: as §1
# [8] = target: SPIB (Homo sapiens, UniProt Q01892 1-262); conditions: protein: recombinant; tags: N-terminal GST; dsDNA, one strand shown
# SPIB, sequence (Q01892 whole entry): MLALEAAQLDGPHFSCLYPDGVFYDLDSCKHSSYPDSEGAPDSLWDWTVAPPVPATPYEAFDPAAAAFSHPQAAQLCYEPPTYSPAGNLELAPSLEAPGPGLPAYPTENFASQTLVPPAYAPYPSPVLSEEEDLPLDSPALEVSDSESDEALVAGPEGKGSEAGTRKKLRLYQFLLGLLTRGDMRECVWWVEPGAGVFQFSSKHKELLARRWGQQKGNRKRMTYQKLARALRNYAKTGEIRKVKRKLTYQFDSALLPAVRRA
# Outline: as §1
# [9] = target: T6, ELK3 (Homo sapiens, UniProt P41970 1-407); conditions: protein: recombinant; tags: N-terminal GST; dsDNA, one strand shown
# T6 sequence: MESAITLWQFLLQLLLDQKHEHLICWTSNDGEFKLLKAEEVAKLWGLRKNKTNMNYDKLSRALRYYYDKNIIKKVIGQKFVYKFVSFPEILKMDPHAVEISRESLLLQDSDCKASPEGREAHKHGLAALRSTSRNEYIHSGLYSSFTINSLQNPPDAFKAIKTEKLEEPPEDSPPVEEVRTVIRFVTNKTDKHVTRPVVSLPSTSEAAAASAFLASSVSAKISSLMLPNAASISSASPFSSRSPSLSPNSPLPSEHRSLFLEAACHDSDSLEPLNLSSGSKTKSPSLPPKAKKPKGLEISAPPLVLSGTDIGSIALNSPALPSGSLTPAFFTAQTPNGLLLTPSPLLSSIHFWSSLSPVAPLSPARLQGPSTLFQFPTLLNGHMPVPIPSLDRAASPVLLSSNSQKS
# Outline: as §1
# [10] = target: T7, FEV (Homo sapiens, UniProt Q99581 1-238); conditions: protein: recombinant; tags: N-terminal GST; dsDNA, one strand shown
# T7 sequence: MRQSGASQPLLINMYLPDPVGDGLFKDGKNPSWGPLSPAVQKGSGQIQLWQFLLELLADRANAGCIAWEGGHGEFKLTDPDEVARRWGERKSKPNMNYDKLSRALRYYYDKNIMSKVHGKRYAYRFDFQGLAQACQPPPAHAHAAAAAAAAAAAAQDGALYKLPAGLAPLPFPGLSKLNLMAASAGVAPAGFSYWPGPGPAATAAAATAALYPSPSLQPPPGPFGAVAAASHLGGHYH
# Outline: as §1
# [11] = target: ETV5 (Homo sapiens, UniProt P41161 1-510); conditions: protein: recombinant; tags: N-terminal GST; dsDNA, one strand shown
# ETV5, sequence (P41161 whole entry): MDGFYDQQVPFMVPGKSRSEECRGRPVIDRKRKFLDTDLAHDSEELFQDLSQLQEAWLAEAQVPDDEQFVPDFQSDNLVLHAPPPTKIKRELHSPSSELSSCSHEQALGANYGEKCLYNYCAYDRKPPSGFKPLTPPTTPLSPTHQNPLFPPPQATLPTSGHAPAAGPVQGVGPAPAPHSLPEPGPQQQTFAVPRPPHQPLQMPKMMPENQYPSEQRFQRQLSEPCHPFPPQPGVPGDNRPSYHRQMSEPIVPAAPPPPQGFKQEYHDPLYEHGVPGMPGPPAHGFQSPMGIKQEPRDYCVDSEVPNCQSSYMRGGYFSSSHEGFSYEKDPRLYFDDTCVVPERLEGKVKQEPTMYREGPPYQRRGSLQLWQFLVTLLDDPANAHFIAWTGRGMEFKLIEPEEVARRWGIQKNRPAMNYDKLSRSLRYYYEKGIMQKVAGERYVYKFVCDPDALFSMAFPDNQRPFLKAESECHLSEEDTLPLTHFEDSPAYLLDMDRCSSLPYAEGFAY
# Outline: as §1
# [12] = target: HSF1 (Homo sapiens, UniProt Q00613 1-529); conditions: protein: recombinant; tags: N-terminal GST; chain copies: 3; dsDNA, one strand shown
# HSF1, sequence (Q00613 whole entry): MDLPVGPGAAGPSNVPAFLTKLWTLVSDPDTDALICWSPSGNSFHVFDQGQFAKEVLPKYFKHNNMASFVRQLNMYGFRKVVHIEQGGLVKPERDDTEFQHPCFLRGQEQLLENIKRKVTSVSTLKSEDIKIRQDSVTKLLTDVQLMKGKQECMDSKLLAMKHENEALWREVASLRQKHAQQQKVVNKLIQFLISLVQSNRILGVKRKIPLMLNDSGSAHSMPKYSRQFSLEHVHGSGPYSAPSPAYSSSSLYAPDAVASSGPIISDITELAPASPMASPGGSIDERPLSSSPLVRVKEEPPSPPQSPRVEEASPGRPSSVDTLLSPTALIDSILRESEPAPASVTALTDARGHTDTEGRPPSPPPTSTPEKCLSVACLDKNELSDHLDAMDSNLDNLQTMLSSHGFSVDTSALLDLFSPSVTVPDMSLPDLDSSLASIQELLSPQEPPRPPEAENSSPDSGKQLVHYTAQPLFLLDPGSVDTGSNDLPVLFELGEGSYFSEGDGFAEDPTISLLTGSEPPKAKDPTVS
# Outline: as §1
# [13] = target: T8, SPIC (Homo sapiens, UniProt Q8N5J4 1-248); conditions: protein: recombinant; tags: N-terminal GST; dsDNA, one strand shown
# T8 sequence: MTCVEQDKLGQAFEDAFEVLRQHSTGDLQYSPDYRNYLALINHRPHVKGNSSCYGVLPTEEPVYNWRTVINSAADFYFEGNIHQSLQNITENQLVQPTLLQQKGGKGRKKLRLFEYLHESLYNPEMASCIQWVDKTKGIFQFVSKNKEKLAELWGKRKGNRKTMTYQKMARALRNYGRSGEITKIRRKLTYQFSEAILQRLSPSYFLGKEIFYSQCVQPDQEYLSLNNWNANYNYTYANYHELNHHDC
# Outline: as §1
# [14] = target: ELF4 (Homo sapiens, UniProt Q99607 1-663); conditions: protein: recombinant; tags: N-terminal GST; dsDNA, one strand shown
# ELF4, sequence (Q99607 whole entry): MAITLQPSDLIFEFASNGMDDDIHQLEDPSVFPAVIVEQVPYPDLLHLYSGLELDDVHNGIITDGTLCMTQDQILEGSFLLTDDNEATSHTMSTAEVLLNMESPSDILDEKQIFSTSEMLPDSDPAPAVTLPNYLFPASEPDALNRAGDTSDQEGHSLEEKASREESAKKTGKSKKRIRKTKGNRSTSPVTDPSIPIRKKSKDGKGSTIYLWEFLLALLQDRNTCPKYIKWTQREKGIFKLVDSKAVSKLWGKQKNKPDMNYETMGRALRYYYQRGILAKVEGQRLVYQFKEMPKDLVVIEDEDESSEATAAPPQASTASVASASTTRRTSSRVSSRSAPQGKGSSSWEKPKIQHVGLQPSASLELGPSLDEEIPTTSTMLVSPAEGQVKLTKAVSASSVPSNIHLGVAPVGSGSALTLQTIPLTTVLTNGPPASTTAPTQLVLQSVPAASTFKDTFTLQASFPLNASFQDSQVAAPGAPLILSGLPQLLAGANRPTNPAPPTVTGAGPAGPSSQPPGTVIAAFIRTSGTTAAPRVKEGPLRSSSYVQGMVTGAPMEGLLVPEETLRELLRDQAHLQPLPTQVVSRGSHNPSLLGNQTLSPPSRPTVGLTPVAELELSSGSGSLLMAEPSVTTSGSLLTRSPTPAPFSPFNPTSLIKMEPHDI
# Outline: as §1
# [15] = target: T9, ELK4 (Homo sapiens, UniProt P28324-2 1-405); conditions: protein: recombinant; tags: N-terminal GST; dsDNA, one strand shown
# T9 sequence: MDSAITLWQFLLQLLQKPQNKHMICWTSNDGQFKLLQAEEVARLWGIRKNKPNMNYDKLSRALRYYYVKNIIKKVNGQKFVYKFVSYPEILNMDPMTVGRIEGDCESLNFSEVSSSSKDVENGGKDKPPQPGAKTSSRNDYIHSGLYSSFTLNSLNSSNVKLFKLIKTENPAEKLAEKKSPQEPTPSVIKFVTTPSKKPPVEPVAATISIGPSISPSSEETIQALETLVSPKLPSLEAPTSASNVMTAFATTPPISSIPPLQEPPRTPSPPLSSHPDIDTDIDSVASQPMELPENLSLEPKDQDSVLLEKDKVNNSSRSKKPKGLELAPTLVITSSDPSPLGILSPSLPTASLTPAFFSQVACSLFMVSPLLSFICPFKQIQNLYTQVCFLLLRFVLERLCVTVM
# Outline: as §1
# [16] = target: T10, ETV2 (Homo sapiens, UniProt O00321 1-342); conditions: protein: recombinant; tags: N-terminal GST; dsDNA, one strand shown
# T10 sequence: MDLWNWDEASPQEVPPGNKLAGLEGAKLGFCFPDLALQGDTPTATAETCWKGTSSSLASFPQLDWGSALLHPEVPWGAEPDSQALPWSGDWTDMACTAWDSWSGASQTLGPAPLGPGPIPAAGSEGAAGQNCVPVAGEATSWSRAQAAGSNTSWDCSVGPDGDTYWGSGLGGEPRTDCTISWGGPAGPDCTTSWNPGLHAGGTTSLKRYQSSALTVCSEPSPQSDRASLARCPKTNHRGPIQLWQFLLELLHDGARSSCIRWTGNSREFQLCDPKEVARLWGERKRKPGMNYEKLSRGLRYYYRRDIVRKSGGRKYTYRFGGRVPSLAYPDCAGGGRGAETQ
# Outline: as §1
# [17] = target: T11, ELF3 (Homo sapiens, UniProt P78545 1-371); conditions: protein: recombinant; tags: N-terminal GST; dsDNA, one strand shown
# T11 sequence: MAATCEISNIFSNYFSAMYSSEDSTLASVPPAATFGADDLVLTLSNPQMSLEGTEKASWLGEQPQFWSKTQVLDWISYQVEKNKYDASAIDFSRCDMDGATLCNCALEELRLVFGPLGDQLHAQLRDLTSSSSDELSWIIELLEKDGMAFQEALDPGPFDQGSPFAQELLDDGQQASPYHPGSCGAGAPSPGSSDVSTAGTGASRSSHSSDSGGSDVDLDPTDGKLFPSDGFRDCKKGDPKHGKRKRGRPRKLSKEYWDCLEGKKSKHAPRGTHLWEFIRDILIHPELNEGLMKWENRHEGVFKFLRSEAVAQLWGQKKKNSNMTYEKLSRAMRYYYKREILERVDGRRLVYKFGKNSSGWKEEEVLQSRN
# Outline: as §1
# [18] = target: CRX (Homo sapiens, UniProt O43186 1-299); conditions: protein: recombinant; tags: N-terminal GST; dsDNA, one strand shown
# CRX, sequence (O43186 whole entry): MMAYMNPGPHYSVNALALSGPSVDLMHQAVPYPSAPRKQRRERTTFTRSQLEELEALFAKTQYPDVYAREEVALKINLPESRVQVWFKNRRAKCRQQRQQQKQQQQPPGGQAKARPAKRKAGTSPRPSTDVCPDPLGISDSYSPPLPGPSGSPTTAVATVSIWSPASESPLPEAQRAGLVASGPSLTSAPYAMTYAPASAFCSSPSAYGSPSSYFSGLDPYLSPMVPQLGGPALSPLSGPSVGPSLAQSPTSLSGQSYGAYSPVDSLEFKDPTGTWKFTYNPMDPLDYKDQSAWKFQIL
# Outline: as §1
# [19] = target: ETV1 (Homo sapiens, UniProt P50549 1-477); conditions: protein: recombinant; tags: N-terminal GST; dsDNA, one strand shown
# ETV1, sequence (P50549 whole entry): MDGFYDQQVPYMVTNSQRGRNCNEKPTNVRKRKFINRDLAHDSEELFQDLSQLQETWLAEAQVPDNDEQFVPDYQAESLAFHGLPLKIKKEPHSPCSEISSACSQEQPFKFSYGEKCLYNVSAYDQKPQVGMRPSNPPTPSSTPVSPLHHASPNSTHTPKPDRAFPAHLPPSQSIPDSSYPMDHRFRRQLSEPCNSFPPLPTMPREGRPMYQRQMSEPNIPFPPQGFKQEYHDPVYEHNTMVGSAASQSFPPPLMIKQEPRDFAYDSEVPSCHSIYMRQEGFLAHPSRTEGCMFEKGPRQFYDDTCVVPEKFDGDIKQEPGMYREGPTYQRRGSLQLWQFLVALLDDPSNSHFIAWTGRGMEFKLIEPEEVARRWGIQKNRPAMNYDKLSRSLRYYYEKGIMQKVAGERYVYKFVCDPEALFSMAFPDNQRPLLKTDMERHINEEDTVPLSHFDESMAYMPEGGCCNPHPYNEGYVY
# Outline: as §1
sequence,measurement,setting,value
TCTTCT,binding signal,[1],"1.3 fold enrichment (6-mer frequency, TF over GST control)"
same,binding signal,[2],"1.29 fold enrichment (6-mer frequency, TF over GST control)"
same,binding signal,[3],"1.21 fold enrichment (6-mer frequency, TF over GST control)"
same,binding signal,[4],"1.23 fold enrichment (6-mer frequency, TF over GST control)"
same,binding signal,[5],"1.25 fold enrichment (6-mer frequency, TF over GST control)"
same,binding signal,[6],"1.14 fold enrichment (6-mer frequency, TF over GST control)"
same,binding signal,[7],"1.22 fold enrichment (6-mer frequency, TF over GST control)"
same,binding signal,[8],"1.19 fold enrichment (6-mer frequency, TF over GST control)"
same,binding signal,[9],"1.25 fold enrichment (6-mer frequency, TF over GST control)"
same,binding signal,[10],"1.16 fold enrichment (6-mer frequency, TF over GST control)"
same,binding signal,[11],"1.14 fold enrichment (6-mer frequency, TF over GST control)"
same,binding signal,[12],"2.17 fold enrichment (6-mer frequency, TF over GST control)"
same,binding signal,[13],"1.31 fold enrichment (6-mer frequency, TF over GST control)"
same,binding signal,[14],"1.16 fold enrichment (6-mer frequency, TF over GST control)"
same,binding signal,[15],"1.26 fold enrichment (6-mer frequency, TF over GST control)"
same,binding signal,[16],"1.22 fold enrichment (6-mer frequency, TF over GST control)"
same,binding signal,[17],"1.31 fold enrichment (6-mer frequency, TF over GST control)"
same,binding signal,[18],"1.59 fold enrichment (6-mer frequency, TF over GST control)"
same,binding signal,[19],"1.25 fold enrichment (6-mer frequency, TF over GST control)"

# — article PMC7862700, “An all-to-all approach to the identification of sequence-specific readers for epigenetic DNA modifications on cytosine”
